Hits are enriched below; roughly 2.2% of the tested compounds scored in any of these assays.
Cardio protect = cardioprotection against H2O2-induced cell death, primary screen, uHTS, H9c2 cells, ATPLite luminescence. H9c2 cardiomyocytes, H2O2 injury protection, 2 h. protection from H2O2 cell death, % at 20 µM. 0.63% of 360,000 active. AID 588492, 2011;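 active means compounds giving at least 50% protection of heart cells from peroxide-induced death in the single-dose screen, raw or plate-pattern-corrected value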;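 further: 0% = DMSO wells with peroxide and 100% = DMSO wells without peroxide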
PLC-beta3 inh = human PLC-beta3 inhibitors, primary screen, biochemical, fluorescence; 1-phosphatidylinositol 4,5-bisphosphate phosphodiesterase beta-3 (Homo sapiens), Q01970; inhibition, % at 12.2 µM; Purified PLC-beta3, fluorogenic substrate; AID 720704, 2013; 0.18% of 370,000 active; in the data active means inhibition above about 11%;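 further: 0% = median of compound wells on plate and 100% = full blocker control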
PLCg1 inh = PLC-gamma1 enzyme inhibitors, primary screen, biochemical, fluorescence, purified enzyme. fluorogenic substrate. inhibition, % at 12.2 µM. 0.84% of 370,000 active. AID 720700, 2013; in the data active means inhibition above about 9.5%
FAS TE block = FAS thioesterase domain inhibitors, primary screen, biochemical, fluorescence intensity, uHTS; inhibition, % at 15 µM; 0.67% of 360,000 active; recombinant FAS-TE, OMFH fluorogenic substrate, fluorescence endpoint; Fatty acid synthase (Homo sapiens), P49327;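 active means compounds whose normalised, plate-corrected inhibition of enzyme fluorescence in the single-dose primary screen is 50% or more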;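 further: 0% = DMSO with enzyme and 100% = substrate without enzyme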
Starred values were filed as active, the others as inactive; / = no result shown.

SMILES	Cardio protect	PLC-beta3 inh	PLCg1 inh	FAS TE block
CCN(CC)C(=O)c1ccc2c(c1)NC(=O)C(C)(C)O2	/	-1.0	-0.4	/
O=C(CCc1nc2ccccc2c(=O)[nH]1)Nc1ccc(F)c([N+](=O)[O-])c1	50.1*	-19.2	-13.8	23.2
Cn1c2c(c(=O)n(C)c1=O)C(c1ccc(Br)cc1)Nc1ccccc1O2 (stereo unspecified)	50.6*	2.6	1.0	19.7
O=C(CCc1nc2ccccc2c(=O)[nH]1)N1CCN(S(=O)(=O)c2ccccc2Br)CC1	70.6*	-7.4	-1.6	-3.4
CN(CC(=O)Nc1ccc(Cl)c(C(F)(F)F)c1)C(=O)CCCc1nc2ccccc2c(=O)[nH]1	37.0	-0.1	3.2	11.7
Cn1c(=O)c2c(nc(NCc3ccc4c(c3)OCO4)n2C)n(C)c1=O	52.6*	-2.7	-3.7	-7.0
CC(C)(C)c1cc(CCC(=O)NCCc2ccccn2)cc(C(C)(C)C)c1O	2.8	-2.4	-0.7	-6.3
CC(C)C[C@H]1CN([C@@H](Cc2ccccc2)CN2CCC[C@@H]2CN2C(=O)C(=O)NC[C@@H]2Cc2ccc(O)cc2)C(=O)C(=O)N1CC1CCCCCC1	0.1	0.3	2.3	19.3
O=C(O)c1ccccc1NS(=O)(=O)c1cccc(C(F)(F)F)c1	6.7	2.9	1.2	-6.7
O=C(CCc1nc2ccccc2c(=O)[nH]1)N1CCN(S(=O)(=O)c2ccc(Cl)c(C(F)(F)F)c2)CC1	36.6	-5.3	0.3	7.4
CCCC1CCC2(CC1)CCC2OC(=S)NCCc1ccc(Cl)cc1 (stereo unspecified)	/	0.3	0.7	/
COCCNC(=O)COC(=O)c1ccc(OCC(=O)Nc2ccccc2OC)c(OC)c1	56.3*	3.9	4.4	-40.3
O=C(Nc1ccccc1)Nc1ccc(F)c([N+](=O)[O-])c1	-4.8	3.6	5.6	48.0
Cc1cc(C)nc(SCc2ccc(C(=O)N/N=C/c3ccccn3)cc2)n1	69.0*	0.4	-1.3	0.7
CSc1nc2ccc(Nc3nc(N4CCOCC4)nc(N4CCOCC4)n3)cc2s1	69.5*	1.0	-0.5	50.0
COc1ccc(CNC(=O)C(c2cccs2)N(Cc2ccco2)C(=O)Cc2cccs2)cc1 (stereo unspecified)	63.1*	-7.0	-3.1	10.9
COc1ccccc1-n1c(SCC(=O)NCc2ccc3c(c2)OCO3)nc2cc([N+](=O)[O-])ccc21	107.0*	1.5	6.2	37.0
Cc1ccc(N2C(=O)CS/C2=C(\C(Cl)=C(Cl)Cl)[N+](=O)[O-])cc1	69.4*	-3.7	0.1	-11.9
O=C(NC1CCCCC1)C(c1cccs1)N(Cc1cccs1)C(=O)c1cccs1 (stereo unspecified)	-0.7	-1.8	-1.6	20.7
COCCn1ccc2c(OCC(=O)Nc3ccccc3OC)cccc2c1=O	53.8*	-2.8	4.2	-1.3
C[C@H]1[C@H](N(Cc2ccccc2)Cc2ccccc2)CC[C@@]23CCCN2C(=O)CCC[C@@H]13	/	0.8	1.0	/
CCOc1ccccc1C=NNC(=O)C(=O)NN=Cc1ccccc1OCC	14.2	-5.3	-2.1	-2.9
COC(=O)[C@]12C[C@H](CC(=O)N3CCCC3)C(=O)N(CCc3ccc(OC)c(OC)c3)C1=C[C@H](C(C)(C)C)O[C@@H]2C	/	1.4	1.3	/
COc1ccc(C(CCNCc2ccc(OC(C)C)cc2)c2ccccc2OC)cc1 (stereo unspecified)	-22.9	4.5	5.8	-29.8
CCc1csc(N2[C@H](CN(CCOC)S(=O)(=O)c3ccccc3[N+](=O)[O-])[C@H](c3ccccc3)[C@@H]2CO)n1	/	-2.9	-0.4	/
SMILES	Cardio protect	PLC-beta3 inh	PLCg1 inh	FAS TE block
Cn1c(C(=O)NC2CC2)cc2c(=O)n(C)c3ccccc3c21	35.1	-5.5	-4.4	-3.1
Cc1ccc(C(=O)N2CCN(c3ccc([N+](=O)[O-])c(NCc4ccco4)c3)CC2)cc1	-2.5	3.3	9.0	25.0
COC(=O)c1cc2c(c3c4cc(F)ccc4n(S(=O)(=O)c4ccc(C)cc4)c13)C(=O)N(Cc1ccc(C(F)(F)F)cc1)C2	/	-0.4	-2.3	/
CC(/C=C/c1ccccc1)=N/NC(=O)c1cc([N+](=O)[O-])cc([N+](=O)[O-])c1	64.8*	-0.8	0.6	-2.1
O=Cc1ccc(OCc2cccc(C(F)(F)F)c2)cc1O	67.9*	-24.6	-21.8	16.7
CCCCCCCCN1C(=O)[C@@H](CC(=O)NCc2cccc3ccccc23)C[C@@]2(C(=O)OC)C1=C[C@H](C(C)(C)C)O[C@@H]2C	/	0.2	-5.6	/
CCCn1nc(C(=O)OCC(=O)c2c(N)n(C)c(=O)n(C)c2=O)c2ccccc2c1=O	60.8*	-4.3	1.3	2.4
C[C@@]12C(=O)N(c3ccccc3)C(=O)N1[C@@H]1c3ccccc3OC[C@@H]1[C@H]2c1ccccc1	47.3	1.0	4.2	32.4
CCOC(=O)c1cnc(-n2nc(C)cc2C)nc1NCc1ccccc1	63.3*	-3.7	-2.4	4.2

Screening results (PubChem)
